Drawing on paper PMC7862700, “An all-to-all approach to the identification of sequence-specific readers for epigenetic DNA modifications on cytosine”, this text covers binding signal for one sequence.

Holding throughout (experiment): DAPPL (digital affinity profiling via proximity ligation, sequencing); 10 mM Tris-HCl pH 7.5, 50 mM NaCl, 1 mM DTT, 4% glycerol, room temperature, 30 min; GST-TFs on glutathione beads, 16-mer random dsDNA library, 0.1% formaldehyde crosslink after washing; high values mean tight binding
One test deals with T1, FEV (Homo sapiens, UniProt Q99581 1-238).
T1 sequence: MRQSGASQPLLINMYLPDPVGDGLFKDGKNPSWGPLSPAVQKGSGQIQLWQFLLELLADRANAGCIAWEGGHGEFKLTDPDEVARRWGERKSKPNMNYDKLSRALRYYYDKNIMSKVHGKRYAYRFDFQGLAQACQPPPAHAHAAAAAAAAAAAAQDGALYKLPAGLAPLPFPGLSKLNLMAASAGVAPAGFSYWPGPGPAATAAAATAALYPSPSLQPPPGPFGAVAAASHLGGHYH
To be noted: protein: recombinant; tags: N-terminal GST; dsDNA, one strand shown. A digest of the protocol:
(§1)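 After expression in yeast as GST fusions, human transcription factors were bound to glutathione beads, DNA-barcoded and mixed with a tag-only sample. The pools were incubated with 200 nmole of a 16-mer random double-stranded DNA library in Tris/NaCl/DTT/glycerol buffer (30 min, room temperature), washed and crosslinked with 0.1% formaldehyde. Proximity ligation with BsaI/T4 ligase ran for 1 h at 37 °C, before PCR amplification and sequencing on an Illumina NextSeq500. Binding signal is a hexamer's read frequency for a factor divided by its frequency for the tag-only sample.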

For another test, the target named is ETV5 (Homo sapiens, UniProt P41161 1-510). To be noted: protein: recombinant; tags: N-terminal GST; dsDNA, one strand shown. A digest of the protocol:
as §1

The next test has as its target HSF1 (Homo sapiens, UniProt Q00613 1-529). As to conditions: protein: recombinant; tags: N-terminal GST; chain copies: 3; dsDNA, one strand shown. A digest of the protocol: as §1
The target of a further test is T2, SPIC (Homo sapiens, UniProt Q8N5J4 1-248).
T2 sequence: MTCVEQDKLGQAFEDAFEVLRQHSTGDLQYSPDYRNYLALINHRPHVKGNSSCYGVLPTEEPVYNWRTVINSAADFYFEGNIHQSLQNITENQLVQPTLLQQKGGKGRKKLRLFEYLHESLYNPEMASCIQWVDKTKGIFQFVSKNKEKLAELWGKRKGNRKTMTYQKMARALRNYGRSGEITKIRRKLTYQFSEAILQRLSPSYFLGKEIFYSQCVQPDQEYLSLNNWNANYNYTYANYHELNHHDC
To be noted: protein: recombinant; tags: N-terminal GST; dsDNA, one strand shown. An outline of the steps: as §1

The target in another test is ELF4 (Homo sapiens, UniProt Q99607 1-663). To be noted: protein: recombinant; tags: N-terminal GST; dsDNA, one strand shown. A digest of the protocol: as §1
The target in a further test is T3, ELK4 (Homo sapiens, UniProt P28324-2 1-405).
T3 sequence: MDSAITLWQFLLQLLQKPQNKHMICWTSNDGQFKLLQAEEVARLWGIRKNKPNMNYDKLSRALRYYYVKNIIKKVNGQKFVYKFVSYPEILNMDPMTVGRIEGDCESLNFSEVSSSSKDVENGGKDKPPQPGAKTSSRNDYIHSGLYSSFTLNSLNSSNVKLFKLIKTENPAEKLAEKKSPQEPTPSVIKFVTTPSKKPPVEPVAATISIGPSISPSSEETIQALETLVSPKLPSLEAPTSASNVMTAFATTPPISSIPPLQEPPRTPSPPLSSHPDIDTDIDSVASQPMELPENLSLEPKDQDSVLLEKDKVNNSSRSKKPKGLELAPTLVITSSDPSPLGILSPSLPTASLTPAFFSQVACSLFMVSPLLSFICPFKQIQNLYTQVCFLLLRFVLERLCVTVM
To be noted: protein: recombinant; tags: N-terminal GST; dsDNA, one strand shown. A digest of the protocol: as §1

The target of a further test is T4, ETV2 (Homo sapiens, UniProt O00321 1-342).
T4 sequence: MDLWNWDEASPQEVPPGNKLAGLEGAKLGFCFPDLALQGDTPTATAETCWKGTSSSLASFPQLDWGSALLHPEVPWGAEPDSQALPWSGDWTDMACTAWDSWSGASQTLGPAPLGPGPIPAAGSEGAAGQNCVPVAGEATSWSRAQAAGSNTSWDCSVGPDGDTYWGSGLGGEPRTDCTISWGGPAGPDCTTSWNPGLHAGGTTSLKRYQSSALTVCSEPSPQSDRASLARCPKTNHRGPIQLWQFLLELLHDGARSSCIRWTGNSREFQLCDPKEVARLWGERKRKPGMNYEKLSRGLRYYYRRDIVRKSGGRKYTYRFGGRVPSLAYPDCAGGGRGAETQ
To be noted: protein: recombinant; tags: N-terminal GST; dsDNA, one strand shown. A digest of the protocol: as §1

Another test deals with T5, ELF3 (Homo sapiens, UniProt P78545 1-371).
T5 sequence: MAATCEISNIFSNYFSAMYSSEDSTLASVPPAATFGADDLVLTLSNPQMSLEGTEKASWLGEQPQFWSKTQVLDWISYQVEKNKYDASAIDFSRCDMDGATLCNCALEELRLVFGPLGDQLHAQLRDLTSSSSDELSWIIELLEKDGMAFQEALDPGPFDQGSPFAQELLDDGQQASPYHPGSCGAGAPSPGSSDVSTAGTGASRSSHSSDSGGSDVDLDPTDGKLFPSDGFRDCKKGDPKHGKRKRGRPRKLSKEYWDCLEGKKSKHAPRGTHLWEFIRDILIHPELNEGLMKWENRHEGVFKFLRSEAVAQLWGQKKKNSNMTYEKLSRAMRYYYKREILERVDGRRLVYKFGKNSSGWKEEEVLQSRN
As to conditions: protein: recombinant; tags: N-terminal GST; dsDNA, one strand shown. An outline of the steps:
as §1

In a further test the target is CRX (Homo sapiens, UniProt O43186 1-299). To be noted: protein: recombinant; tags: N-terminal GST; dsDNA, one strand shown. An outline of the steps:
as §1

Another test has as its target ETV1 (Homo sapiens, UniProt P50549 1-477). To be noted: protein: recombinant; tags: N-terminal GST; dsDNA, one strand shown. A digest of the protocol:
as §1

The target in the next test is T6, ERF (Homo sapiens, UniProt P50548 1-548).
T6 sequence: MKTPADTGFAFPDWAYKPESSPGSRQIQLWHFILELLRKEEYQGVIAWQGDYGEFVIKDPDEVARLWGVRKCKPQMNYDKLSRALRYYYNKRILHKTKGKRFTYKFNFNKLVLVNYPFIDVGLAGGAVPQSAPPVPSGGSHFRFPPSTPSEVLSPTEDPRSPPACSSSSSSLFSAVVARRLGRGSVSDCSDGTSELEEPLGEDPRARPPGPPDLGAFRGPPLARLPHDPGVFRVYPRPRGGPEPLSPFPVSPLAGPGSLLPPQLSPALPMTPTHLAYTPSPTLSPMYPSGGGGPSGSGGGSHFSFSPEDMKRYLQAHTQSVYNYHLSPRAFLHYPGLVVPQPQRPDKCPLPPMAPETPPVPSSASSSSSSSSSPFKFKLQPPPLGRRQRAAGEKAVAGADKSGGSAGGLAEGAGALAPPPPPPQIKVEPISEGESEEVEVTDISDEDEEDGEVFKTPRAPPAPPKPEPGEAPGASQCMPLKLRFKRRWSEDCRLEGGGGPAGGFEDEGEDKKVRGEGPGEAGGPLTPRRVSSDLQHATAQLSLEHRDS
To be noted: protein: recombinant; tags: N-terminal GST; dsDNA, one strand shown. An outline of the steps: as §1

The target of a further test is T7, ETV3L (Homo sapiens, UniProt Q6ZN32 1-361).
T7 sequence: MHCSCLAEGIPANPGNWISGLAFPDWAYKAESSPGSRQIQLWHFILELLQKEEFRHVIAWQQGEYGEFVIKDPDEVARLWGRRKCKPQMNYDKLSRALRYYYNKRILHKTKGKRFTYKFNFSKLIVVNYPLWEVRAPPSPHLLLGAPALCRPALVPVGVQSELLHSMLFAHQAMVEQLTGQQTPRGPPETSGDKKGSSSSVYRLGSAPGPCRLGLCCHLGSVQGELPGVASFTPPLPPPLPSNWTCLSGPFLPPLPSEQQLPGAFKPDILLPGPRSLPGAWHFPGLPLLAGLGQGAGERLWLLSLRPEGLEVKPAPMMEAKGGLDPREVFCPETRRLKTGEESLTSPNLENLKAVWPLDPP
As to conditions: protein: recombinant; tags: N-terminal GST; dsDNA, one strand shown. An outline of the steps:
as §1

The target of another test is T8, ETS2 (Homo sapiens, UniProt P15036 1-469).
T8 sequence: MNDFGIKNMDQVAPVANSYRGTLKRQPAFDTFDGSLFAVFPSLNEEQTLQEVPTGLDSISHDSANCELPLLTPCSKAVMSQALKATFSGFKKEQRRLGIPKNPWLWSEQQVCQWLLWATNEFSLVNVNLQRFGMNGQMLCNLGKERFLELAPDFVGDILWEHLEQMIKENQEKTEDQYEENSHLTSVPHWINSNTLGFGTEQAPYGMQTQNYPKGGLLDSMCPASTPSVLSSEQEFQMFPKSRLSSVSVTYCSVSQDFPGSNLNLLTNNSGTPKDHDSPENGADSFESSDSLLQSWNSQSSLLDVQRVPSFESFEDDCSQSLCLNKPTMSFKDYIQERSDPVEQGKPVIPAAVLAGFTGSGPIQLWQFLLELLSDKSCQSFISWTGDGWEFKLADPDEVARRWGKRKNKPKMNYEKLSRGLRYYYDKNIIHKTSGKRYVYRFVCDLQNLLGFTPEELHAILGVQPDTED
To be noted: protein: recombinant; tags: N-terminal GST; dsDNA, one strand shown. An outline of the steps:
as §1

The next test concerns the target T9, SPDEF (Homo sapiens, UniProt O95238 1-335).
T9 sequence: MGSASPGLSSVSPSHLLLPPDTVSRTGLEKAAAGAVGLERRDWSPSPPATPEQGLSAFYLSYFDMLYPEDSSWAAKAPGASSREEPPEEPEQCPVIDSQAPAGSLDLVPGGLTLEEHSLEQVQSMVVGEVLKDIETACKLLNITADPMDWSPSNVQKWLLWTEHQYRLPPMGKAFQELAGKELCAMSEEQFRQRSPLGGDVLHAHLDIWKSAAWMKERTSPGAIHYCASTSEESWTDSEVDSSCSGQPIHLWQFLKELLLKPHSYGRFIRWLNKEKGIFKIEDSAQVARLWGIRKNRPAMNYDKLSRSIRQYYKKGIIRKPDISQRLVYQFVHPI
To be noted: protein: recombinant; tags: N-terminal GST; dsDNA, one strand shown. An outline of the steps: as §1

The next test deals with T10, ETV7 (Homo sapiens, UniProt Q9Y603 1-341).
T10 sequence: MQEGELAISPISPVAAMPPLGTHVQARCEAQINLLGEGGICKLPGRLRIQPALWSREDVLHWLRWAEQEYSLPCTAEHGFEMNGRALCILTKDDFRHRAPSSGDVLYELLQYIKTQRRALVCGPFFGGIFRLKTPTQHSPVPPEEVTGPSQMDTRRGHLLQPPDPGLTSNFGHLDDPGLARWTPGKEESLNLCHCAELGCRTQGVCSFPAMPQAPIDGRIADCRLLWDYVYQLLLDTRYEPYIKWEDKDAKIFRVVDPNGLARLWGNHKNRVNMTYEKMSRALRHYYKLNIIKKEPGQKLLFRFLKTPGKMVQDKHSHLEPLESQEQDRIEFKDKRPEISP
As to conditions: protein: recombinant; tags: N-terminal GST; dsDNA, one strand shown. A digest of the protocol:
as §1

The target of a further test is T11, ELF5 (Homo sapiens, UniProt Q9UKW6-2 1-255).
T11 sequence: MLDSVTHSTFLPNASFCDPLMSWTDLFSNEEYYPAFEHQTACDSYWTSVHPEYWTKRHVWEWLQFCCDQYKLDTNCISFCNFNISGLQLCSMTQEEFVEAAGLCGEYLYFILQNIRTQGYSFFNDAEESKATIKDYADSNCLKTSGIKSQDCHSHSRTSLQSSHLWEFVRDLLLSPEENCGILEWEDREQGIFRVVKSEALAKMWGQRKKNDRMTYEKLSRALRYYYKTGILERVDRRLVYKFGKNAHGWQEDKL
To be noted: protein: recombinant; tags: N-terminal GST; dsDNA, one strand shown. A digest of the protocol:
as §1

In a further test the target is T12, ETV3 (Homo sapiens, UniProt P41162-2 1-143).
T12 sequence: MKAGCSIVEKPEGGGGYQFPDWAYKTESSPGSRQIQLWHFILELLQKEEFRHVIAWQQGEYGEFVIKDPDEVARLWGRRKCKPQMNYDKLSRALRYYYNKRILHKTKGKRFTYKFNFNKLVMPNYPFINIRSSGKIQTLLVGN
As to conditions: protein: recombinant; tags: N-terminal GST; dsDNA, one strand shown. A digest of the protocol:
as §1

The next test has as its target ETV6 (Homo sapiens, UniProt P41212 1-452). As to conditions: protein: recombinant; tags: N-terminal GST; dsDNA, one strand shown. A digest of the protocol: as §1

Chain of CRX (O43186 whole entry): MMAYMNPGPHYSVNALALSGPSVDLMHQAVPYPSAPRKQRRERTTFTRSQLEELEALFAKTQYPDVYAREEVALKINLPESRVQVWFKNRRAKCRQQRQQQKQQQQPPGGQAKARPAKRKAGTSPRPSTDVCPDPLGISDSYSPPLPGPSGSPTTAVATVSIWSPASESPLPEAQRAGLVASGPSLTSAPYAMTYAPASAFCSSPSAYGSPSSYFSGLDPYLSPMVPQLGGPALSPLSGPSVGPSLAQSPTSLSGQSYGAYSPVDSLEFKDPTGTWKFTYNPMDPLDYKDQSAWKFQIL
Chain of ETV6 (P41212 whole entry): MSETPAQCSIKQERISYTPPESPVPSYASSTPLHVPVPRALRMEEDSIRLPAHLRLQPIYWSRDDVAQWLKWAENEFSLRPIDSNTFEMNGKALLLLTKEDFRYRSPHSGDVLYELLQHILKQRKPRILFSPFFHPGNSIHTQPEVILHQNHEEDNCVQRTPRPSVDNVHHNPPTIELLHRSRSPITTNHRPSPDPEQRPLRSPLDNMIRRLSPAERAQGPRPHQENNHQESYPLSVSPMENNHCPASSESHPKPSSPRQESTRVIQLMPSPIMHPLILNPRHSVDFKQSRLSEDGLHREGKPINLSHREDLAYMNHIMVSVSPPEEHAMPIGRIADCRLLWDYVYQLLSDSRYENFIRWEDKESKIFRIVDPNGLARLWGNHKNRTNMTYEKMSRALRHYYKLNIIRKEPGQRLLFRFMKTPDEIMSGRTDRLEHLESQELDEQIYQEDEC
Chain of HSF1 (Q00613 whole entry): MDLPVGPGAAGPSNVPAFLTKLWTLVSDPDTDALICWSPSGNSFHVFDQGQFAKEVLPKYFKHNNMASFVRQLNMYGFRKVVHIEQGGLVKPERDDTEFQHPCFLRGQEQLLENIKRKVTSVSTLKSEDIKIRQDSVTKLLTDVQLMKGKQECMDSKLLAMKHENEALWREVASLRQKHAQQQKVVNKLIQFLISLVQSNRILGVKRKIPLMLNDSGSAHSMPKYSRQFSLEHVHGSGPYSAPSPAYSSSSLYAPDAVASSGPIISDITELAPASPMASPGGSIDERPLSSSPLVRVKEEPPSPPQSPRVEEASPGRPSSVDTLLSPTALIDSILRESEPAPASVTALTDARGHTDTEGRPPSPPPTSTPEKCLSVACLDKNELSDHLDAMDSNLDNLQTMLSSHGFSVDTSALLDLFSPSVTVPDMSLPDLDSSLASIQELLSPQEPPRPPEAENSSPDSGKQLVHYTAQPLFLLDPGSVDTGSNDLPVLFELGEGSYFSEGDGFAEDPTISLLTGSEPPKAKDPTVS
Chain of ETV1 (P50549 whole entry): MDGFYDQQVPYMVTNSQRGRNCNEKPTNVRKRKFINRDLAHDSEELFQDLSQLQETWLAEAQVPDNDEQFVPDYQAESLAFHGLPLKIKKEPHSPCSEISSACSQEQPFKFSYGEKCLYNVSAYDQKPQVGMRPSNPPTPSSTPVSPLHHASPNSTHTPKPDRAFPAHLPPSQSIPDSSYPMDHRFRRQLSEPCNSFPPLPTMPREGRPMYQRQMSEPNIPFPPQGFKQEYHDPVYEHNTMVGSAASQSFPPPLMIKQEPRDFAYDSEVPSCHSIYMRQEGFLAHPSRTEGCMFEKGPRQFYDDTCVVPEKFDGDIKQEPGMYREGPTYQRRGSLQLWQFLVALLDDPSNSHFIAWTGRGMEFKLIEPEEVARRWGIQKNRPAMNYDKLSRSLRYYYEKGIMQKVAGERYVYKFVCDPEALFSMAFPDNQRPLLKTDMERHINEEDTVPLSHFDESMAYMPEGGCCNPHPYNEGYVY
Chain of ELF4 (Q99607 whole entry): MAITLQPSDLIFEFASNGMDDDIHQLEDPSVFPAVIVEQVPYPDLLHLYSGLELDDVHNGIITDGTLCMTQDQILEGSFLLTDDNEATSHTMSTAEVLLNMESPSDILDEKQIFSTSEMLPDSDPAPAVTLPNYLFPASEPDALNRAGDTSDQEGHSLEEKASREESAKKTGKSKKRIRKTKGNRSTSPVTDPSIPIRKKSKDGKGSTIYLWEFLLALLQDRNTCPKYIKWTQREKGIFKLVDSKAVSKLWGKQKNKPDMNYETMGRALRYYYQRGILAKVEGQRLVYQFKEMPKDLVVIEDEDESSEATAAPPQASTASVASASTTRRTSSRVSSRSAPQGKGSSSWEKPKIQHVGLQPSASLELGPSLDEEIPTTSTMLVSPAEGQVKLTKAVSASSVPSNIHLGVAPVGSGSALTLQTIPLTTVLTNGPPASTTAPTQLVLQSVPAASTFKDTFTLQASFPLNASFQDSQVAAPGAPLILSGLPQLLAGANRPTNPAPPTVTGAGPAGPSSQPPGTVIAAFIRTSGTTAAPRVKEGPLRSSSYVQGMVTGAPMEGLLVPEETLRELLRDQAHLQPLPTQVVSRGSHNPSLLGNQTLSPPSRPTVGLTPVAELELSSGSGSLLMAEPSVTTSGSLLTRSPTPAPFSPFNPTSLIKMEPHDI
Chain of ETV5 (P41161 whole entry): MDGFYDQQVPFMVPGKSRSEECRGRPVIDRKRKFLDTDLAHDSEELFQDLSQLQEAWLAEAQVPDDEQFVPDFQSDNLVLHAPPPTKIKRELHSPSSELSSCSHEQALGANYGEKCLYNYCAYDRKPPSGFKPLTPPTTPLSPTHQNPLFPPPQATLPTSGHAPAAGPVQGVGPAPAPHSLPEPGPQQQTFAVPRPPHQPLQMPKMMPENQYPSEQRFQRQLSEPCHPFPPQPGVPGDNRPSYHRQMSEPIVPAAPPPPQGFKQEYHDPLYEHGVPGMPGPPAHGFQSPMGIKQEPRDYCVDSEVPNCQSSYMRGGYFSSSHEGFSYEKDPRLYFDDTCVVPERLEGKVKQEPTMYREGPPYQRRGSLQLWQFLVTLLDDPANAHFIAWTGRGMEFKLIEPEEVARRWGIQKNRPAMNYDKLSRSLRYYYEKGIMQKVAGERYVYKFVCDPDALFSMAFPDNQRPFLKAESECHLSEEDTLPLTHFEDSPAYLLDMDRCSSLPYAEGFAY

Consider CTCAAG, for which the binding signal in the test with FEV was 1.16 fold enrichment (6-mer frequency, TF over GST control); with ETV5 it was 1.14 fold enrichment (6-mer frequency, TF over GST control); with HSF1, 1.19 fold enrichment (6-mer frequency, TF over GST control); with SPIC, 1.1 fold enrichment (6-mer frequency, TF over GST control); in the test with ELF4, 1.19 fold enrichment (6-mer frequency, TF over GST control); with ELK4 it was 1.09 fold enrichment (6-mer frequency, TF over GST control). The binding signal in the test with ETV2 was 1.11 fold enrichment (6-mer frequency, TF over GST control); in the test with ELF3, 1.22 fold enrichment (6-mer frequency, TF over GST control); with CRX, 1.2 fold enrichment (6-mer frequency, TF over GST control); with ETV1, 1.21 fold enrichment (6-mer frequency, TF over GST control); with ERF, 1.27 fold enrichment (6-mer frequency, TF over GST control); with ETV3L, 1.1 fold enrichment (6-mer frequency, TF over GST control). The binding signal with ETS2 was 1.22 fold enrichment (6-mer frequency, TF over GST control); with SPDEF, 1.14 fold enrichment (6-mer frequency, TF over GST control); with ETV7, 1.24 fold enrichment (6-mer frequency, TF over GST control); in the test with ELF5, 1.1 fold enrichment (6-mer frequency, TF over GST control); with ETV3 it was 1.24 fold enrichment (6-mer frequency, TF over GST control); with ETV6, 1.22 fold enrichment (6-mer frequency, TF over GST control).
